Test [1] addresses Bile acid receptor (Homo sapiens) (UniProt Q96RI1). The test can be described thus: NVS_NR_hFXR_Antagonist: NovaScreen (NVS) Nuclear Receptor Binding Assay for human Farnesoid X Receptor Antagonism (FXR) (AID 2283350). The method, boiled down: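 Antagonist-format time-resolved FRET binding assay with extracted human receptor protein, read 1 hour after compound addition. Compounds first screened at 25 uM in duplicate, then actives tested in concentration series, with loss of signal relative to DMSO.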

Test [2] addresses rat Mineralocorticoid Receptor (MR), Nr3c2 (gene 25672) (UniProt P22199). The test can be described thus: NVS_NR_rMR: NovaScreen (NVS) Nuclear Receptor Binding Assay for rat Mineralocorticoid Receptor (MR) (AID 2283355). Summed up:
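Single-concentration duplicate screen (25 uM) of radioligand binding in adrenalectomized rat brain supernatant; scintillation detection 24 h after dosing. Positive and negative controls ran on each plate, and confirmed actives went to concentration-response.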

The target of test [3] is Estrogen receptor (Homo sapiens) (UniProt P03372). The test is described as follows: OT_ER_ERaERa_1440: Odyssey Thera (OT) 24-hour HEK293T Protein-Complementation Assay for Estrogen Receptor-alpha/-alpha Homodimer (AID 2283349).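 Also: hits raise fluorescence above DMSO for agonists and antagonists alike.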 Summed up: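 Stably transfected HEK293T; ERα LBD homodimer PCA. 24 h dosing, fluorescence intensity read, gain-of-signal vs DMSO.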
Estrogen receptor (Homo sapiens), sequence (P03372 whole entry, looked up, the tested form may be a part): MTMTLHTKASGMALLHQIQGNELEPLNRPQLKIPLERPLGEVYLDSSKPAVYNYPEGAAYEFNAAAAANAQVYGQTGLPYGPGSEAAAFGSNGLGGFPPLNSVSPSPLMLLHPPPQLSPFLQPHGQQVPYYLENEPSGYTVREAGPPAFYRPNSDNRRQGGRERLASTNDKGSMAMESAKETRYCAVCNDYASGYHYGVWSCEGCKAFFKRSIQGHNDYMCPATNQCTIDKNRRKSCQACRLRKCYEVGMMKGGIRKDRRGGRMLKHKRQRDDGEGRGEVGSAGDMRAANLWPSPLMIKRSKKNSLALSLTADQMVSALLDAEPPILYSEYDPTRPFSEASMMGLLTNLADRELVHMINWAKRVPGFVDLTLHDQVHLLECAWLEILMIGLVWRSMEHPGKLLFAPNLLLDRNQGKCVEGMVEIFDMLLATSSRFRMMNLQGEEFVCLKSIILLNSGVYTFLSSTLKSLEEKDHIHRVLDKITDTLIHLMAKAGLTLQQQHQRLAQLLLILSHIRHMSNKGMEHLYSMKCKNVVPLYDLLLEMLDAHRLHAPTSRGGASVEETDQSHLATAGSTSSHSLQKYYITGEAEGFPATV
The target is the same in test [4]. The test can be described thus: OT_ER_ERaERa_0480: Odyssey Thera (OT) 8-hour HEK293T Protein-Complementation Assay for Estrogen Receptor-alpha/-alpha Homodimer (AID 2283351).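 Also: rise in fluorescence from reassembled reporter fragments on ERα LBD homodimer in nucleus or whole cell.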 Summed up: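 HEK293T cells stably expressing a PCA pair of ER alpha LBD (residues 310-547) were dosed for 8 hours. The gain in fluorescence intensity, nuclear for agonists and whole-cell for antagonists, was measured by laser scanning cytometry against DMSO vehicle.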

The target in test [5] is T1, Estrogen receptor (Homo sapiens) + Estrogen receptor beta (Homo sapiens) (UniProt P03372+Q92731). The test is described as follows: OT_ER_ERaERb_0480: Odyssey Thera (OT) 8-hour HEK293T Protein-Complementation Assay for Estrogen Receptor-alpha/-beta Heterodimer (AID 2283352). The method, boiled down: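 HEK293T protein-fragment complementation assay of ER-alpha/ER-beta LBD heterodimerisation, read 8 h after dosing. Mean nuclear/cytoplasmic fluorescence intensity measured by laser scanning cytometry; gain of signal fitted relative to DMSO.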
T1 sequence (P03372 whole entry, looked up, the tested form may be a part): as above
T1 sequence (Q92731 whole entry, looked up, the tested form may be a part): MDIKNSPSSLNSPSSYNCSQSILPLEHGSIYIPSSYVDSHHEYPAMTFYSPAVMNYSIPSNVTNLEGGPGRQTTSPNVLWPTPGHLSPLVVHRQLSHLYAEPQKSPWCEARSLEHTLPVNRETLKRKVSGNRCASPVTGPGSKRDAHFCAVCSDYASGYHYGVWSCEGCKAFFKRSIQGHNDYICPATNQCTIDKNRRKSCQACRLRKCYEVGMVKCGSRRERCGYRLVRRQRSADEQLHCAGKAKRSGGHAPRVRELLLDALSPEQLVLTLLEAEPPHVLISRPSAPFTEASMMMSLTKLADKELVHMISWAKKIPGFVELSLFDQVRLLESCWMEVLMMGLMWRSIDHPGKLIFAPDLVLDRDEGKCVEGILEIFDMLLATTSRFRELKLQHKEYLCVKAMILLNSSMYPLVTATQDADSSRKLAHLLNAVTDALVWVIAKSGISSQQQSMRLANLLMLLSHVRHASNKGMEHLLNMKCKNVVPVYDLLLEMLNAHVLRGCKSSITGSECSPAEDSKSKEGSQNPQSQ

The target of test [6] is T1, Estrogen receptor (Homo sapiens) + Estrogen receptor beta (Homo sapiens). The test can be described thus: OT_ER_ERaERb_1440: Odyssey Thera (OT) 24-hour HEK293T Protein-Complementation Assay for Estrogen Receptor-alpha/-beta Homodimer (AID 2283356).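 Also: heteromer of ER alpha and ER beta binding domains; hits raise reporter fluorescence and both agonists and antagonists give an increase.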 The method, boiled down:
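HEK293T stably expressing a PCA of ER alpha LBD (aa 310-547) and ER beta LBD (aa 263-489). After 24 h compound exposure, mean fluorescence intensity in nucleus (agonists) or nucleus and cytoplasm (antagonists) measured by laser scanning cytometry versus vehicle.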

Test [7] addresses Estrogen receptor beta (Homo sapiens) (UniProt Q92731). The test can be described thus: OT_ER_ERbERb_0480: Odyssey Thera (OT) 8-hour HEK293T Protein-Complementation Assay for Estrogen Receptor-beta/-beta Homodimer (AID 2283357).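 Also: active means signal gain over DMSO baseline.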 Summed up: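 Fluorescence gain from complemented reporter fragments on ER-beta LBD homodimer in HEK293T was quantified against DMSO controls after 8 h treatment, fixation in 4% formaldehyde and Draq5 staining.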

Test [8] addresses Androgen Receptor/SRC-1 Co-activator, AR (gene 367) (UniProt P10275). The test can be described thus: OT_AR_ARSRC1_0960: Odyssey Thera (OT) 16-hour HEK293T Protein-Complementation Assay for Androgen Receptor/SRC-1 Co-activator (AID 2283353).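 Also: actives raise the signal above DMSO so potency reflects increased AR and SRC-1 complex.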 Summed up:
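Endpoint is gain-of-signal N/C fluorescence ratio in the 488 nm channel versus DMSO, from at least 400 cells per image, measured 16 h post-dosing. Cells: HEK293T stably carrying split-Venus AR/SRC-1 complementation constructs.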

Test [9] has the same target. The test is described as follows: OT_AR_ARSRC1_0480: Odyssey Thera (OT) 8-hour HEK293T Protein-Complementation Assay for Androgen Receptor/SRC-1 Co-activator (AID 2283354).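 Also: hits raise the complementation signal above DMSO so AC50 marks enhancers.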 The method, boiled down: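 After 8 h dosing, stably expressing HEK293T cells with split-Venus AR/SRC-1 fusions were imaged (488, 635nm). The 488nm N/C ratio per image gave the endpoint, analysed in the positive direction against DMSO.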

Molecules are shown by their SMILES. Results filed as inconclusive are left out. Calls of active or inactive are those of the source. The calls were made as follows: active = hit-call score of the fitted dose curve at least 0.9, where 1 is the maximum; inconclusive = response in the unintended direction; inactive = score below 0.9.

Androgen Receptor/SRC-1 Co-activator, AR (gene 367), sequence (P10275 whole entry, looked up): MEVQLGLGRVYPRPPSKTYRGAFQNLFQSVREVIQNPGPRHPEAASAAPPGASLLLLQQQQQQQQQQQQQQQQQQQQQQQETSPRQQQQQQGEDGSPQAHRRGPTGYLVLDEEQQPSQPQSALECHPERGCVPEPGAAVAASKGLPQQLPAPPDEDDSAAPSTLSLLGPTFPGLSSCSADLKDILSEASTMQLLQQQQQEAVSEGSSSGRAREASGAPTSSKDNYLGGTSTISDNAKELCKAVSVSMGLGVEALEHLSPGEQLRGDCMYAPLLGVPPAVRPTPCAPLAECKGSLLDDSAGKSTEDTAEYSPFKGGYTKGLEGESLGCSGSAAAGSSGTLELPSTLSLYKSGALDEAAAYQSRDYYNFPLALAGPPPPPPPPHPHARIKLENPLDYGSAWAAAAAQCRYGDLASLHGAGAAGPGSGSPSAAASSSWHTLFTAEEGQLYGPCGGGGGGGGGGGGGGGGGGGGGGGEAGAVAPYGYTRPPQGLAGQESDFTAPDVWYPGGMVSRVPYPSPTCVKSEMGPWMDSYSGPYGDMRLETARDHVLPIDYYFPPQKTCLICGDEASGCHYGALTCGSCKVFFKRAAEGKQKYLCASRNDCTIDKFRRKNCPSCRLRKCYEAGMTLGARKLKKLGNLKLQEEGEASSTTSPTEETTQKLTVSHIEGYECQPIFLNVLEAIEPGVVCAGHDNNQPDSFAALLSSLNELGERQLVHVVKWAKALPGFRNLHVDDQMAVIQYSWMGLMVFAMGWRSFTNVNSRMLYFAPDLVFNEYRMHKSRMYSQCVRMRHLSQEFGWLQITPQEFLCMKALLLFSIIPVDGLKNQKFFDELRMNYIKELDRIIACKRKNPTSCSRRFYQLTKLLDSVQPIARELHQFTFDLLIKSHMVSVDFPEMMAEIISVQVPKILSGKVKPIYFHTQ
rat Mineralocorticoid Receptor (MR), Nr3c2 (gene 25672), sequence (P22199 whole entry, looked up): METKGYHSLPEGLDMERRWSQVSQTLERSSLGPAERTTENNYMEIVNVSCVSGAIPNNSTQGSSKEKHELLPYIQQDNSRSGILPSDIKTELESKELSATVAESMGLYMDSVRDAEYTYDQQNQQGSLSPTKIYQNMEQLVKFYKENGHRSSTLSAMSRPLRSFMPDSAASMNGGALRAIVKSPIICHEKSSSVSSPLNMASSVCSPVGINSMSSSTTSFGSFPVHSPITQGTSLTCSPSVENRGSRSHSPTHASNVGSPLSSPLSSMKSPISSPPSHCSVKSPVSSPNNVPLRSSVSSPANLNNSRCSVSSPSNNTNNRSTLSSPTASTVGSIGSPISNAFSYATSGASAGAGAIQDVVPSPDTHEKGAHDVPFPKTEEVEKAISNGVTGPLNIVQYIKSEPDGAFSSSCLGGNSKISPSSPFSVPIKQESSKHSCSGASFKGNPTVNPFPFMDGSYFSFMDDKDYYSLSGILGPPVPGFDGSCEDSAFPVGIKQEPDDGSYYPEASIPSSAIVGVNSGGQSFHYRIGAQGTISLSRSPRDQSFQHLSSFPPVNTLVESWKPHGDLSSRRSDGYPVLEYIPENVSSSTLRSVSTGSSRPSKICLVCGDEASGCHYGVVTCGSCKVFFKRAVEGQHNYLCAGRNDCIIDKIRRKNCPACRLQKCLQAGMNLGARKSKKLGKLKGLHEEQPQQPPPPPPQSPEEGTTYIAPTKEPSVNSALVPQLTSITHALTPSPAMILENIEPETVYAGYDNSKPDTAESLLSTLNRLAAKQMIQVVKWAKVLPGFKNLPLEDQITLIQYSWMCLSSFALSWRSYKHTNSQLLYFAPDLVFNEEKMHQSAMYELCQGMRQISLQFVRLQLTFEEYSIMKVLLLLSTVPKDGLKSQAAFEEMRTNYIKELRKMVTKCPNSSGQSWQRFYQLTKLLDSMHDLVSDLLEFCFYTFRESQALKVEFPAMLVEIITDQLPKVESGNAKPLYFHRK
Estrogen receptor beta (Homo sapiens), sequence (Q92731 whole entry, looked up, the tested form may be a part): as the sequence (Q92731 whole entry, looked up, the tested form may be a part) above
Bile acid receptor (Homo sapiens), sequence (Q96RI1 whole entry, looked up): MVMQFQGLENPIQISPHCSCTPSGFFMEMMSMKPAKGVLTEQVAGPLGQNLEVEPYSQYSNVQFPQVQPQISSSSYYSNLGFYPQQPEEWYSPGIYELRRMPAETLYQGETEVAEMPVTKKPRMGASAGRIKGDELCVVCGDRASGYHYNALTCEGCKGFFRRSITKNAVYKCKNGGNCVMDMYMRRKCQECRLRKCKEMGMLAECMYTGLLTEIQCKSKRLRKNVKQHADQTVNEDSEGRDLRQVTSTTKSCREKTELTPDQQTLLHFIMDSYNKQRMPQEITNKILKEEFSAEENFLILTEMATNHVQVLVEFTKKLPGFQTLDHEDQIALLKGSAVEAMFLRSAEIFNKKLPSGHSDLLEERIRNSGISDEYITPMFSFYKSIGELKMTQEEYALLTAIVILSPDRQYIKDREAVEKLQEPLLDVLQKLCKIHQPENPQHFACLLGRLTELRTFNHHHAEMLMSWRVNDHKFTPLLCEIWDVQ

By AC50 is commonly meant the concentration at which the activity in the assay is half-maximal. Regarding `O=C(O)Cc1cc(I)c(Oc2ccc(O)c(I)c2)c(I)c1`, the AC50 in [1] is 40.3 µM (active). Further, the call in [2] was inactive.
For the compound `CCCCCCCCCCCO`, the compound was called inactive in [3], in test [4], in [5], in test [6] and in [7].
As for `CCCCCCCCOC(=O)c1cc(O)c(O)c(O)c1`, the half-maximal activity concentration (AC50) in [3] is 14.4 µM (active); in [4] it was 12.1 µM (active); in test [5] it was 11.9 µM (active); in [6] it was 13 µM (active).
For the compound `Clc1ccccc1C(c1ccccc1)(c1ccccc1)n1ccnc1`, the call in test [3], in test [4] and in test [6] was inactive.
For the compound `Clc1cc(Cl)c2c(c1)N=C1CCCCCN1C2`, the compound was called inactive in test [3] and in test [4].
With `CC(C)(O)c1ccc(CNC(=O)c2cccnc2Oc2ccc3nonc3c2)cc1`, the compound was classed as inactive in test [3], in [4] and in test [6].
In the case of `CCCCCCCCCC(=O)O`, the result in test [8] and in [9] was inactive.
For the compound `O=CCCCC=O`, the compound was called inactive in test [3], in test [4] and in test [2].
For `O=C(O)c1ccccc1-n1cc(C(=O)O)c(=O)c2cc(Nc3c(F)cc(F)cc3Cl)c(Cl)cc21`, the compound was classed as inactive in [3], in [5], in test [2] and in test [6].
Regarding `CC1=CC(=O)/C(=C(/C)O)C(=O)O1`, the result in test [3], in test [4], in test [5] and in test [6] was inactive.
As for `c1ccc2ccccc2c1`, the call in test [3] and in test [4] was inactive.
On to `CC[C@@H]1C[C@H](N(Cc2cc(C(F)(F)F)cc(C(F)(F)F)c2)C(C)=O)c2cc(C(F)(F)F)ccc2N1C(=O)OC(C)C`, for which the outcome in test [3] and in [6] was inactive.
On to `COCC(C)OCC(C)OCC(C)O` (stereo unspecified), for which the outcome in test [3], in test [4], in test [8], in test [9] and in [6] was inactive.
